# Reference: PubChem BioAssay AID588790 (National Center for Advancing Translational Sciences (NCATS), 2011)
# Among all 1,200 compounds or so, about 85 (7%) were called active. Many of the other results were omitted from the sample, so actives are more common in it than they were. Unmarked numbers belong to inactive results. Calls follow the shape of the full dose curve.
# Target: Beta-2 adrenergic receptor (Homo sapiens) (UniProt P07550)
# Experiment: qHTS assay of beta-arrestin-biased ligands of beta2-adrenergic receptor: Hit Validation with GloSensor; as to activation: 0% is about no effect
# Conditions: W9-Glo22F cells, GloSensor cAMP luminescence, beta2AR agonism; activation: at 46.1 µM (top of the series)
# How it was run: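 Luminescence measured 10 min after GloSensor reagent addition at room temperature. Preceded by compound pinning onto W9-Glo22F cells that had been cultured overnight at 37 deg C under 5% CO2.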
# Potency is read from the fitted curve at half-maximal effect.
# Beta-2 adrenergic receptor (Homo sapiens), sequence (P07550 whole entry, looked up): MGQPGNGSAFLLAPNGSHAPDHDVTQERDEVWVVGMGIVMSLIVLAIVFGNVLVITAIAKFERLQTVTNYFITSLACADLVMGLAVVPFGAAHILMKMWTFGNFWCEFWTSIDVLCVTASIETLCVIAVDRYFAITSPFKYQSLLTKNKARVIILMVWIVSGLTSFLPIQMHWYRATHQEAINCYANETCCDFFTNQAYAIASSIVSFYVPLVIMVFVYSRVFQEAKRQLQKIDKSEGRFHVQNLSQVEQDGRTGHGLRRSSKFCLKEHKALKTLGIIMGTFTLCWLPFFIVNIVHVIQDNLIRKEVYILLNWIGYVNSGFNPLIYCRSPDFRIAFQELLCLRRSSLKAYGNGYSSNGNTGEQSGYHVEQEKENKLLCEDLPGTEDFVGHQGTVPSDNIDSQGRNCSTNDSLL
Structure (SMILES),activation,Potency
COc1cc2c(cc1OC)C(c1cc3ccccc3oc1=O)=NC(C)(C)C2,–,23.1 µM (active)
Cn1c(-c2csc(-c3ccccc3)n2)n[nH]c1=S,–,20.6 µM (active)
CCNC(=S)N/N=C(\C)c1cccc(C(F)(F)F)c1,2.48%,–
O=C(COC(=O)c1ccc(CO)cc1)NCc1cccs1,80.4% (active),–
O=C(NCCOc1cccnc1)C1CCC(=O)N(Cc2ccccc2F)C1 (stereo not drawn),–,9.2 µM (active)
CCOc1ccc(/C(CCC(=O)O)=N/NC(=S)NC(C)C)cc1,1.71%,–
CCC1(C)Nc2ccccc2C(=O)N1O (stereo not drawn),-1.16%,–
COC(=O)COc1cccc2c(=O)n(CC(=O)Nc3ccc4c(c3)OCCO4)ccc12,0%,–
COc1cc(/C=C2\SC(=N)N(c3ccc4c(c3)OCO4)C2=O)cc(OC)c1O,–,20.6 µM (active)
S=c1ccc2ccccc2[nH]1,-1.16%,–
O=C(Oc1c(Cl)cc(Cl)c2cccnc12)c1ccco1,-2.33%,–
C[C@H](CO)N1C[C@H](C)[C@@H](CN(C)Cc2ccccc2)Oc2c(NC(=O)Cc3ccccc3)cccc2C1=O,0.306%,–
O=C(Nc1nc(-c2ccccn2)cs1)Nc1ccc(F)cc1F,0%,–
CCC1CCCCN1CC(=O)Nc1cc(C)nn1-c1nc(C)cc(C)n1 (stereo not drawn),–,7.31 µM (active)
NC(=S)N=Nc1c(O)n(CCCl)c2ccccc12,–,25.9 µM (active)
CCOC(=O)C1(O)CC(C)=NN1C(=O)c1cccc(Cl)c1 (stereo not drawn),-1.16%,–
CCc1n[nH]c(=S)n1/N=C/c1ccc(N(CC)CC)cc1,-2.48%,–
CC(/C=C/c1ccccc1)=N\NC(N)=S,0%,–
CC(C)[C@H](NC(=O)c1ccccc1Cl)C(=O)Nc1nc(-c2ccccn2)cs1,1.16%,–
CC/C(=N\NC(=S)NC(C)C)c1ccc(OC)c(OC)c1,–,23.1 µM (active)
Cc1cccc(NC(=S)NC(=O)C2CC2)c1,-1.16%,–
O=C(COC(=O)c1n[nH]c(=O)c2ccccc12)NCc1ccccc1,8.45%,–
COc1cccc(C2CC3(CC(C)(C)NC(=S)N3)Oc3cc(O)ccc32)c1 (stereo not drawn),-2.33%,–

Structure (SMILES),activation,Potency
S=c1nc(-c2ccccc2)[nH]c2ccc(Br)cc12,0%,–
O=C(CNC(=O)C(c1ccccc1)c1ccccc1)N/N=C\c1cccc(O)c1,-0.857%,–
CCOC(=O)c1c(NC(=O)CSc2cccc[n+]2[O-])sc(C(=O)Nc2ccccc2)c1C,-1.16%,–
Cc1noc(C)c1COc1cccc(C(=O)Nc2ccccc2N2CCOCC2)c1,8.6%,–
C/C(=N\NC(=S)NC(C)C)c1ccco1,0%,–
Clc1cccc(Cl)c1C1Nc2cccc3cccc(c23)N1,-1.01%,–
O=C(CC(=O)Nc1cccc(F)c1)Nc1cccc(F)c1,0%,–
CCCN=C1N(CC)C[C@@H]2[C@@H]3C(=O)N(C)C(=O)[C@@H]3[C@](CC)(C(=O)OC)N12,0%,–
O=C(O)/C(=C\c1ccco1)NC(=O)c1ccccc1,-1.16%,–
Cc1ccc(S(=O)(=O)N2CCN(C(C)C(=O)NCC(C)c3ccccc3)CC2)cc1 (stereo not drawn),-1.16%,–
NC(=S)Nc1nc2ccccc2s1,2.48%,–
CC(=O)Nc1ccc(Nc2cc(C)nc3c(-c4ccccc4)c(C)nn23)cc1,2.33%,–
CC(=O)Nc1ccc(S(=O)(=O)N2CCC(c3nnc(-c4ccc(C)cc4)o3)CC2)cc1,2.33%,–
CC1=NN(C(N)=S)C(=O)C1N=Nc1cccc(C)c1 (stereo not drawn),0.153%,–
CCOC(=O)N1C/C(=C\c2ccccc2)C(=O)/C(=C/c2ccccc2)C1,0.153%,–
Cc1ccc(NC(=S)NC(NC(=O)c2ccccc2)C(Cl)(Cl)Cl)c(C)c1 (stereo not drawn),-1.16%,–
CCOC(=O)c1ccccc1NC1c2ccccc2C(=O)N1C1CCN(C(=O)OCC)CC1 (stereo not drawn),-1.16%,–
CC(CCc1ccccc1)NCC(O)c1cccc([N+](=O)[O-])c1 (stereo not drawn),–,0.0206 µM (active)
NC(=S)N/N=C/c1ccc(-c2ccc([N+](=O)[O-])cc2)o1,0%,–
COc1cccc(NC(=S)NN=C2CCCCCC2)c1,-1.01%,–
CC(c1ccccc1)n1c(-c2ccc(C(C)(C)C)cc2)n[nH]c1=S (stereo not drawn),-2.33%,–
O=C(NC(=S)N1CCCCCC1)c1ccccc1Cl,0.306%,–
COc1cccc(N2CCN(C(=O)/C=C/c3ccco3)CC2)c1,0%,–

Structure (SMILES),activation,Potency
NC(=S)NN=C(c1ccccc1)c1ccccc1,-1.16%,–
Cc1ccc(S(=O)(=O)N(Cc2ccc(Cl)cc2)c2ccccc2C(=O)NCc2ccco2)cc1,-1.01%,–
COc1cc2c(cc1OC)C(C)N(C(=O)Cn1ncc3c1-c1cc(C)ccc1OC3)CC2 (stereo not drawn),1.16%,–
CN(C)/C=C/C(=O)c1ccc(F)cc1,0.306%,–
C/C(=N\NC(=S)NC(C)C)c1ccccc1OC(F)F,-1.16%,–
CN(C)CCCn1c(SCC(=O)Nc2nccs2)nnc1-c1ccncc1,1.16%,–
CCOC(=O)C1=CN(Cc2cccc(-c3cccnc3)c2)S(=O)(=O)N(CC)C1C (stereo not drawn),0%,–
NC(=S)N/N=C/c1ccccc1OC(=O)c1cc2ccccc2oc1=O,1.16%,–
COCC(=O)Nc1c(C(=O)Nc2ccc3c(c2)OCCO3)oc2ccccc12,-2.48%,–
COc1ccc(-c2cc(C(F)(F)F)nc(SCC(=O)NCc3ccco3)n2)cc1OC,–,13 µM (active)
O=C(O)/C=C/c1nc(-c2ccccc2)n2ccccc12,–,25.9 µM (active)
O=C(NCCN1CCOCC1)c1ccccc1Cl,–,20.6 µM (active)
CCNC(=S)N/N=C(\C)c1cccc(OC)c1,-1.16%,–
CCNc1nc(NCC)nc(-n2nc(C)cc2C)n1,9.76%,–
O=C(N/N=C/c1ccccc1OC(=O)c1ccc2c(c1)OCO2)c1ccccc1,4.96%,–
COc1ccccc1-c1cc(C(=O)N2CCN(c3ccccc3OC)CC2)no1,0.153%,–
COc1ccc(CN=C2NN=C(c3ccccc3)CS2)cc1,-1.16%,–
COc1ccccc1N=NC1C(=O)N(C(N)=S)N=C1C (stereo not drawn),8.6%,–
C=CCNC(=S)N/N=C(\C)c1cccc(NC(C)=O)c1,–,23.1 µM (active)
C/C(=N\NC(=S)NC1CCCCC1)c1ccc(O)cc1,–,6.51 µM (active)
Cc1cc(-c2n[nH]c(=S)n2/N=C/C(Br)=C/c2ccccc2)n[nH]1,0%,–
COc1ccc(/C(C)=N/Nc2nc3ccccc3nc2C)cc1OC,–,25.9 µM (active)
CN(C)C(=S)Nc1nc2ccccc2s1,0.459%,–

Structure (SMILES),activation,Potency
CNc1sc(C(=O)c2cccs2)c(N)c1-c1nc2ccccc2s1,-1.16%,–
CCN1CCN(C(=S)NC(=O)c2cccc(Br)c2)CC1,-1.16%,–
O=C(NC1CCCCC1)N(Cc1cc2cc3c(cc2[nH]c1=O)OCCO3)CC1CCCO1 (stereo not drawn),1.16%,–
CC1CCCC/C1=N\NC(=S)NCCc1ccccc1 (stereo not drawn),-1.16%,–
COc1cc(/C=C2\CC/C(=C\c3ccc(OCCO)c(OC)c3)C2=O)ccc1OCCO,–,18.4 µM (active)
CC1=C(C)/C(=N\OS(=O)(=O)c2ccc(C)cc2)C=CC1=O,0%,–
O=C(c1ccccc1)c1ccc2nc(-c3ccco3)c(-c3ccco3)nc2c1,–,32.6 µM (active)
Cc1ccc(C(=O)N/C(=C\c2ccco2)C(=O)NCCc2c[nH]c3ccccc23)cc1,0%,–
CCCCCCCCN1C(=O)N(C)C(N(O)C(=O)NC)C1(C)C (stereo not drawn),-2.17%,–
CN1CCN(C(=S)NC(=O)c2ccc(Br)cc2)CC1,–,10.3 µM (active)
COC(=O)c1c(NC(=O)CS(=O)(=O)c2ccccc2)sc(C)c1C,0%,–
Cc1ccc(CONC(=O)c2ccccc2Cl)cc1,0.306%,–
CC1=NN(C(N)=S)C(=O)C1N=Nc1ccc(F)cc1 (stereo not drawn),0.306%,–
COC(=O)c1cc2sc(Cl)cc2n1CC(=O)Nc1ccc(OC)c(OC)c1OC,0%,–
COc1cnc(-c2ccccn2)nc1Oc1ccccc1,–,29.1 µM (active)
S=c1nc2ccccc2c2nc(-c3ccccc3)[nH]n12,–,18.4 µM (active)
N=c1n(Cc2ccccc2)c2ccccc2n1Cc1ccccc1,0.153%,–
C/C(=N\NC(=O)c1c[nH]c2ccccc12)c1ccc(C)s1,0.306%,–
O=C(CSc1cccc2cccnc12)N1CCCC1,1.16%,–
O=S(=O)(N1CCOCC1)N1CCOCC1,-1.16%,–
O=C(NCCN1CCOCC1)c1cc(Br)ccc1Cl,-1.16%,–
Cc1cc(C)nc(-n2nc(C)cc2NC(=O)CNC2CCCCC2)n1,1.16%,–
Cc1ccc2nc(C)c(C(=O)N/N=C/c3cccs3)n2c1,0%,–

Structure (SMILES),activation,Potency
COc1ccc(N2C(=O)C(CC(=O)Nc3ccc(Cl)cc3)N(NC(=O)c3cccc(F)c3)C2=S)cc1 (stereo not drawn),0.306%,–
C=CCOc1ccc2ccccc2c1CNn1c(C)n[nH]c1=S,–,8.2 µM (active)
CCCOc1ccc(C(=O)Nc2nc(C)c(Cc3ccc4c(c3)OCO4)s2)cc1,-1.01%,–
COCCCN=C1NN=C(c2cc(C)n(-c3ccccc3)c2C)CS1,5.81%,–
CC1=NN(C(N)=S)C(=O)C1N=Nc1ccccc1 (stereo not drawn),–,18.4 µM (active)
NC(=S)N/N=C/c1ccc(-c2ccccc2)o1,0%,–
N#CC1=C(N)OC2=C(CC/C2=C\c2ccccc2)C1c1ccccc1 (stereo not drawn),-1.16%,–
COc1cccc(OCC(=O)Nc2c3c(nn2-c2ccc(F)cc2)CS(=O)(=O)C3)c1,3.64%,–
CCOC(=O)c1c(C)nc2c(c1-c1ccccc1)C(=O)CC(C)(C)C2,1.16%,–
CC1CN(C(=S)NC(=O)c2ccc([N+](=O)[O-])cc2)CC(C)O1 (stereo not drawn),0%,–
C=C(C)c1cccc(C(C)(C)NC(=O)NC2CCN(Cc3ccccc3)CC2)c1,0.306%,–
C/C(=N\NC(=S)NC(C)C)c1ccccc1,7.28%,–
CC(=O)Oc1ccc2cc(-c3ccccc3)c(=O)oc2c1,0.306%,–
CCC(Sc1nc(C)cc(=O)[nH]1)C(=O)Nc1nc2c(s1)CCCC2 (stereo not drawn),4.96%,–
O=C(COC(=O)c1ccccn1)c1ccc([N+](=O)[O-])cc1,4.96%,–
S=c1[nH]nc(-c2ccccc2)n1C1C=CCCC1 (stereo not drawn),-1.01%,–
C=CCNc1nc(Cl)nc(NC2CCCCC2)n1,–,23.1 µM (active)
CC(=O)Nc1ccc(NC(=O)Cn2nc(C(=O)Nc3ccc(C)cc3)ccc2=O)cc1,-1.16%,–
S=c1[nH]nc(-c2ccco2)n1/N=C/C(Cl)=C/c1ccccc1,2.48%,–
N#C/C(=C\c1cccc(O)c1)C(=O)Nc1ccc2c(c1)OCCO2,-1.01%,–
COc1cc(/C=C2\CC(C(C)(C)C)C/C(=C\c3cc(OC)c(OC)c(OC)c3)C2=O)cc(OC)c1OC (stereo not drawn),-2.33%,–
